Bioassay records as filed in PubChem.
KB-3-1 tox = KB-3-1 parental cell cytotoxicity | 400,000 tested, 1.4% active | KB-3-1 viability, CellTiter-Glo ATP luminescence, 72 h | Potency, µM (titrated, usually from 46.1 µM), hits mostly cytotoxic; note: % is set by controls: 0 for no effect and ±100 for the full control effect; nearly all actives have a fitted effect of over 60% in size
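Parental KB-3-1 adenocarcinoma cells in phenol-red-free DMEM with 10% FBS were pin-treated with compounds at several concentrations, incubated 72 h at 37 °C, and viability read by CellTiter-Glo luminescence; concentration-effect curves were fitted after normalization.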
VP16 counter = inhibits Gal4-VP16 luciferase reporter, ROR gamma counter-screen | 310,000 tested, 3.5% active | Drosophila S2 Gal4-VP16 UAS-luciferase, luminescence, 20 h | AID 2546 | Potency, µM (top dose mostly 53.6 µM), inactives show at the top dose activity, negative = inhibition, most hits filed as inhibitors;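 note: Gal4-VP16 expression switched on by copper sulfate through the metallothionein promoter; % is set by controls: 0 for no effect and ±100 for the full control effect; nearly all actives have a fitted effect of over 50% in size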
SW480 rereplic = induces DNA re-replication in SW480 colon adenocarcinoma cells; Potency, µM (top dose mostly 46.1 µM), inactives show at the top dose re-replication activation, actives largely listed as activators; SW480 DNA re-replication, Hoechst DNA content imaging, 48 h; 340,000 tested, 1.8% active; note: % of control where 0% means no effect; nearly all actives have a fitted effect of over 55% in size
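Treated cells incubate 48 hr (37 C, 5% CO2), are stained 40 min with Hoechst, and nuclear fluorescence is enumerated; a rise in nuclei with high DNA signal marks re-replication.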
RORg inh = blocks mouse ROR gamma transcriptional activity; P51450; Drosophila S2 Gal4-RORgamma UAS-luciferase reporter, 20 h; Potency, µM (top dose mostly 53.6 µM), for inactives: at the top dose activity change, negative = inhibition, most hits filed as inhibitors; 310,000 tested, 5.4% active; AID 2551; note: % is set by controls: 0 for no effect and ±100 for the full control effect; nearly all actives have a fitted effect of over 60% in size
Target sequence (P51450 whole entry, looked up, the tested form may be a part): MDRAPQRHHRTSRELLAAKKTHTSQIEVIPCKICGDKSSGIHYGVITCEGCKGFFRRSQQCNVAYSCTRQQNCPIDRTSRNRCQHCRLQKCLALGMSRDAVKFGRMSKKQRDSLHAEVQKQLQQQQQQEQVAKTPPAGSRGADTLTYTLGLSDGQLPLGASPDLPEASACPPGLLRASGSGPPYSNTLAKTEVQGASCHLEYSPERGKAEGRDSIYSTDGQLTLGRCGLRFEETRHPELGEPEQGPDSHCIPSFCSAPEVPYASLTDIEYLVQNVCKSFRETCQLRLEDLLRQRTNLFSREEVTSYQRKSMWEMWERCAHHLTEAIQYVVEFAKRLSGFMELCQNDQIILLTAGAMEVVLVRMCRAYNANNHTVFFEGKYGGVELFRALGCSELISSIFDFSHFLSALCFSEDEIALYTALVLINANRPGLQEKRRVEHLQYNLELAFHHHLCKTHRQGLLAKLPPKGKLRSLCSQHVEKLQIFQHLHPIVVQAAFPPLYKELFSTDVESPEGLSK
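Read-out: Photinus luciferase luminescence; inhibitors lower reporter signal. Insect Schneider cells with Gal4-ROR gamma fusion under metallothionein promoter, UAS reporter; 700 uM final copper sulfate induction, 20 hr, ambient temperature.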
KB-V1 MDR tox = KB-V1 MDR subline cytotoxicity; 400,000 tested, 3.4% active; KB-V1 MDR cells viability, CellTiter-Glo, 72 h; Potency, µM (series often up to 46.1 µM), hits mostly cytotoxic; AID 1347076; note: % is set by controls: 0 for no effect and ±100 for the full control effect; nearly all actives have a fitted effect of over 60% in size
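In this primary screen, KB-V1 cells overexpressing P-gp are incubated with library compounds (lowest to highest concentration) for 72 h at 37 degrees C before a luminescent ATP viability read.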
MCF10A rereplic = inducers of DNA re-replication in MCF 10A breast cells; MCF 10A DNA re-replication, Hoechst nuclear intensity, 48 h; 350,000 tested, 2.9% active; Potency, µM (series often up to 46.1 µM), for the others: top-dose activity, positive = re-replication, actives largely listed as activators; note: % of control where 0% means no effect; nearly all actives have a fitted effect of over 50% in size
Numbers without * were called inactive; i = inactive; u = inconclusive; x = no result given; ! = not active in a repeat; [ ] = another dose, or the depositor's remark. In the library only some 10% were active in any assay of this set; here they are far more common. Calls come from the whole dose curve; as a rule, active = well fitted curve in the direction sought with a large enough effect; inconclusive = small, poorly fitted or top-dose-only effect, or another doubt; inactive = no such curve, though single readings can be large; an effect the other way counts as inactive or inconclusive. Potency is the fitted concentration of half-maximal effect.

SMILES	KB-3-1 tox	VP16 counter	SW480 rereplic	RORg inh	KB-V1 MDR tox	MCF10A rereplic
CCC(CC)c1nnc(NC(=O)c2ccc3ccccc3n2)s1	u	10µM*	-8.0%[9.22 µM]	3.55µM*	i	u
COc1ccc(N2CCN(C(=O)Cc3noc4ccc(C)cc34)CC2)cc1	i	x	x	x	i	x
CC1(C(=O)O)CCC2(C)CCC3(C)C(=CC(=O)C4C5(C)CCC(=O)C(C)(C)C5CCC43C)C2C1 (stereo not given)	i	x	x	x	i	x
CCC(C(=O)NC1CCC(C)CC1)n1nc(C)c2sc3ccccc3c2c1=O (stereo not given)	i	x	x	x	i	x
COc1ccc(C(=O)N/N=C(\CCC(=O)O)c2ccc(C(C)(C)C)cc2)cc1OC	i	u	-6.4%	11.8%	i	-2.8%
CC(C)C(OC(=O)c1oc2ccccc2c1CSC1CCCCC1)C(=O)NC(N)=O (stereo not given)	x	0.5%[10 µM]	x	-28.3%	x	x
CCOc1ccccc1/C=C(\C#N)C(=O)NC1CC1	i	x	-9.3%	x	u	1.7%
COc1cccc(-n2c(C)c3c(OC)cccc(=O)c3c2C)c1	i	u	-0.8%	6.31µM*	u	u
CN(C)C(=O)c1ccc(-c2ccc3ncnc(N4CCOCC4)c3c2)cc1	x	3.5%	x	7.5%	x	x
O=C(CSc1ncnc2c1nnn2Cc1ccccc1)NC1CCCCC1	i	u	u	-103.4%	i	23.1µM*
O=C(N/N=C1\CC2CC=CC12)c1ccc(Br)cc1 (stereo not given)	i	0.0%	0.6%	11.2µM*	i	1.1%
Cc1ccc(-c2c(C(=O)NCc3ccccc3)oc(=O)c3ccccc23)cc1	i	-82.9%	-2.2%	u	u	3.0%
COc1ccc(-c2cc(NC=O)c3ncc(-c4cc(OC)c(OC)c(OC)c4)n3c2)cc1	u	x	x	x	0.0461µM*	x
CSc1ccc(CCNC(=O)C2CCCN(S(=O)(=O)N(C)c3ccc(F)cc3)C2)cc1 (stereo not given)	i	x	x	x	u	x
CC(=O)c1cccc(-c2ccnc3c2CC(C(=O)Nc2ccc(C(C)C)cc2)O3)c1 (stereo not given)	i	x	x	x	u	x
COc1ccc(NC(=O)CN2C(=O)C3CC=CCC3C2=O)cc1Cl (stereo not given)	i	x	x	x	i	x
CCN(CC)c1ccc2cc(-c3nc4ccccc4n3C)c(=O)oc2c1	0.231µM*	2.1%	0.581µM*	1.4%	0.411µM*	u
CC(C)=CCC/C(C)=C/CO/N=C1/C[C@@H](O)[C@@H](O)[C@@H]2[C@H]3C(=O)N(c4ccc(F)cc4F)C(=O)[C@@H]3CC[C@@H]12	x	-7.8%[10 µM]	x	0.2%[10 µM]	x	x
Cc1ccc(/C=N/n2c(-c3ccccc3)n[nH]c2=S)cc1	i	2.82µM*	-16.2%	u	i	u
Cc1cccc(-c2noc(CCC(=O)N3CCN(c4cc(C)ccc4C)CC3)n2)c1	i	x	3.0%	x	i	u
COc1cc(CNCCN2CCOCC2)ccc1OCc1c(Cl)cccc1Cl	x	-7.6%	u	-32.3%	x	u
Cc1ccc(-c2cn3cccc(C)c3n2)cc1	i	-44.2%	-4.5%	11.2µM*	i	0.6%
Oc1ccc(-c2n[nH]c(=S)n2Cc2ccccc2)cc1	i	x	0.8%	-7.7%[0.365 µM]	i	-0.2%
CCOc1ccc(Nc2cc(=O)oc3ccccc23)cc1	i	3.0%	-2.6%	u	13µM*	-2.8%
COc1ccccc1CNC(=O)C/C(C)=N/NC(=O)COc1ccc(C)cc1Br	23.1µM*	0.2%	-370.4%	-2.7%	i	-1.1%
SMILES	KB-3-1 tox	VP16 counter	SW480 rereplic	RORg inh	KB-V1 MDR tox	MCF10A rereplic
CCCCCCCC[n+]1c(C)n(-c2ccccc2)c2ccc(NC(C)=O)cc21	4.61µM*	u	9.3%	0.6%	i	28.4%
CCOC(=O)c1ccccc1NC(=O)COC(=O)c1cc([N+](=O)[O-])ccc1N1CCOCC1	i	x	-0.9%	x	u	8.7%
C=C(c1ccc2ccccc2n1)c1cccs1	11.6µM*	x	x	x	i	x
N#Cc1ccc(CN2CCN(C(=O)Cn3nc(C(N)=O)c4ccccc4c3=O)CC2)cc1	i	-9.3%	20.6µM*	-0.3%	i	4.0%
CCCn1nc(C(=O)Nc2nnc(CC)s2)c2ccccc2c1=O	u	-4.9%[10 µM]	-16.1%	0.7%	u	1.1%
Cc1nc(/N=C\N(C)C)sc1C(=O)Nc1ccccc1	i	-6.1%	-1.7%	26.5%	i	-2.7%
O=C(Nc1ccccc1)NC1CCCc2ccccc21 (stereo not given)	i	-3.1%	1.16µM*	-2.6%	i	-1.6%
CN(c1ccccc1C(=O)Nc1ccccc1C(=O)NCc1ccco1)S(C)(=O)=O	i	4.6%	16.5%	3.3%	14.6µM*	1.8%
CN(c1ccc(OCCOc2ccccc2Cl)cc1)S(=O)(=O)c1ccccc1	i	x	u	x	16.4µM*	20.5%
O=C(N/N=C/c1cccc(O)c1)c1cc(-c2ccc3c(c2)OCO3)n[nH]1	i	-25.3%	-8.8%	-31.9%	u	13.7%
COc1ccc(C2=Nc3nc(-c4ccccc4)cn3C(c3ccc(OC)cc3)C2)cc1 (stereo not given)	i	u	16.4µM*	u	i	u
COc1ccc(OC)c(NC(=O)c2nc(S(=O)(=O)Cc3ccccc3)ncc2Cl)c1	4.11µM*	u	u	5.01µM*	u	1.64µM*
Cc1ccccc1-n1c(CSC(=N)N)nc2ccccc2c1=O	i	20.9%	u	3.7%	i	u
COc1ccc(Nc2cc(C)c3cc(NC(=O)c4cc(OC)cc(OC)c4)ccc3n2)cc1	8.2µM*	x	x	x	u	x
Cc1cc(S(=O)(=O)ON2C(=O)c3ccccc3C2=O)ccc1F	u	12.6µM*	8.0%	u	i	u
O=C(/C=C/c1ccco1)NC(=S)Nc1cccc(-c2nc3ccccc3o2)c1	u	12.6µM*	9.2µM*	2.24µM*	8.2µM*	3.66µM*
Cc1ccc2nc(-c3ccc(NC(=S)NC(=O)C(C)C)cc3)sc2c1	i	2.82µM*	3.3%	1.12µM*	i	2.4%
Cc1ccc(S(=O)(=O)NC(=O)C2(C)CCN2C(=O)COc2ccc(Cl)cc2)nc1 (stereo not given)	i	x	x	x	i	x
COc1cccc(CNC(=S)Nc2cc(C)ccc2C)c1	i	6.31µM*	-3.3%	3.16µM*	i	-2.6%
